Data reported in PubChem BioAssay (Tox21).
Records with an inconclusive call do not appear. Entries that show only a call come without a potency. The source made the active and inactive calls. Calls come from the whole dose curve; as a rule, active = well fitted curve in the direction sought with a large enough effect in the repeat runs; inconclusive = weak or mixed curves; inactive = no such curve, though single readings can be large; an effect the other way counts as inactive or inconclusive.

Test: Caspase-3/7 induction in CHO-K1 cells by small molecules, qHTS cell viability counter screen (AID 1346979); note: nearly all actives have a fitted effect of over 35% in size; note: potency is the fitted concentration of half-maximal effect
Conditions: CellTiter-Fluor fluorescence, 17 h; series mostly up to 92.4 µM
How it was run: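 Wild-type CHO-K1 cells were seeded at 1,500 per well, rested 5hr at 37 C, then exposed to compounds in DMSO. After 16hr, CellTiter-Fluor reagent was added and fluorescence read 1hr later as the viability measure.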

Compound	Potency
CCc1cc(Cl)c(OC)c(C(=O)NC[C@@H]2CCCN2CC)c1O	inactive
OCc1ccccc1O	inactive
O=C(O)[C@@H](O)[C@H](O)[C@H](O)[C@@H](O)C(=O)O	inactive
CC(=O)OC(C)OC(C)=O	inactive
C/C(=N\O)[C@@H](C)NCC(C)(C)CN[C@H](C)/C(C)=N/O	inactive
O=C1CCCCCCCCCCC(=O)OCCO1	inactive
CC(CNC1CCCCC1)OC(=O)c1ccccc1 (stereo not given)	inactive
Cc1onc(-c2ccccc2)c1C(=O)Cl	inactive
C=CCCC=C	inactive
CCOC(=O)NCCC[Si](OCC)(OCC)OCC	inactive
OCc1c2ccccc2cc2ccccc12	inactive
O=C(C(Cl)Cl)N1CCOC12CCCCC2	61.1 µM (active)
Cn1cnc2c(F)c(Nc3ccc(Br)cc3Cl)c(C(=O)NOCCO)cc21	inactive
CCc1nnc(NS(=O)(=O)c2ccc(N)cc2)s1	inactive
CN1CCN(c2c(F)cc3c(=O)c(C(=O)O)cn(CCF)c3c2F)CC1	inactive
NCCCN1CCN(CCCN)CC1	inactive
COC(=O)c1ccc(OC)cc1	inactive
CCOC(=O)c1cc(=O)c2c(OCC(COc3cccc4oc(C(=O)OCC)cc(=O)c34)OC(=O)[C@@H](N)CCCCN)cccc2o1	inactive
CCN(CCCc1ccccc1)CCCc1ccccc1	inactive
O=CCCc1ccccc1	inactive
C[C@]12C(=O)OC(=O)[C@H]1[C@H]1C=C[C@@H]2C1	inactive
CC(C)NC[C@@H](O)COc1cccc2ccccc12	inactive
CCOC(=O)C1CC(=O)C(=C(O)C2CC2)C(=O)C1 (stereo not given)	inactive
FC(F)(F)C(Cl)(Cl)Cl	inactive
COc1ccc(S(=O)(=O)Nc2nnc(CC(C)C)s2)cc1	inactive
Cc1ccc([N+](=O)[O-])cc1Cl	inactive
Cc1cc(NS(=O)(=O)c2ccc(N)cc2)nc(C)n1	inactive

Test: Caspase-3/7 induction in CHO-K1 cells by small molecules, qHTS assay (AID 1346980); note: nearly all actives have a fitted effect of over 15% in size
Conditions: CHO-K1 caspase-3/7 induction, Caspase-Glo luminescence, 17 h; series mostly up to 92.4 µM
How it was run: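 Wild-type cells were seeded at 1,500 per well and settled 5 hr at 37 C, 5% CO2, then exposed to DMSO-dissolved compounds for 17 hr. Caspase-Glo 3/7 reagent was added, and luminescence was read after 30min at room temperature.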

Compound	outcome
CN1CCN(C2=Nc3cc(F)ccc3Cc3ccccc32)CC1	inactive
NC(=O)Cc1cccc(C(=O)c2ccccc2)c1N	inactive
CCc1cc(Cl)c(OC)c(C(=O)NC[C@@H]2CCCN2CC)c1O	inactive
OCc1ccccc1O	inactive
CC1(O)CSC(C)(O)CS1 (stereo not given)	inactive
O=C(O)[C@@H](O)[C@H](O)[C@H](O)[C@@H](O)C(=O)O	inactive
CC(=O)OC(C)OC(C)=O	inactive
CCC/C=C/CO	inactive
C/C(=N\O)[C@@H](C)NCC(C)(C)CN[C@H](C)/C(C)=N/O	inactive
COc1cc2c(cc1N)oc1ccccc12	inactive
O=C1CCCCCCCCCCC(=O)OCCO1	inactive
CC(CNC1CCCCC1)OC(=O)c1ccccc1 (stereo not given)	inactive
Cc1onc(-c2ccccc2)c1C(=O)Cl	inactive
C=CCCC=C	inactive
CCOC(=O)NCCC[Si](OCC)(OCC)OCC	inactive
OCc1c2ccccc2cc2ccccc12	inactive
O=C(C(Cl)Cl)N1CCOC12CCCCC2	inactive
Cn1cnc2c(F)c(Nc3ccc(Br)cc3Cl)c(C(=O)NOCCO)cc21	inactive
CCc1nnc(NS(=O)(=O)c2ccc(N)cc2)s1	inactive

Compound	outcome
CN1CCN(c2c(F)cc3c(=O)c(C(=O)O)cn(CCF)c3c2F)CC1	inactive
NCCCN1CCN(CCCN)CC1	inactive
COC(=O)c1ccc(OC)cc1	inactive
NC(=O)NS(=O)(=O)c1ccc(Cl)cc1	inactive
CCOC(=O)c1cc(=O)c2c(OCC(COc3cccc4oc(C(=O)OCC)cc(=O)c34)OC(=O)[C@@H](N)CCCCN)cccc2o1	inactive
CCN(CCCc1ccccc1)CCCc1ccccc1	inactive
CC(C)=CCC[C@](C)(O)[C@@H]1CC=C(C)CC1	inactive
O=CCCc1ccccc1	inactive
C=C(C)C(=O)OCCOP(=O)(O)O	inactive
C[C@]12C(=O)OC(=O)[C@H]1[C@H]1C=C[C@@H]2C1	inactive
Cc1ccc([N+](=O)[O-])c(N)c1	inactive
CC(C)NC[C@@H](O)COc1cccc2ccccc12	inactive
O=C(O[C@@H](C(=O)O)[C@@H](OC(=O)c1ccccc1)C(=O)O)c1ccccc1	inactive
CCOC(=O)C1CC(=O)C(=C(O)C2CC2)C(=O)C1 (stereo not given)	inactive
FC(F)(F)C(Cl)(Cl)Cl	inactive
COc1ccc(S(=O)(=O)Nc2nnc(CC(C)C)s2)cc1	inactive
Cc1ccc([N+](=O)[O-])cc1Cl	inactive
CCCCc1ccc2nc(NC(=O)OC)[nH]c2c1	inactive
Cc1cc(NS(=O)(=O)c2ccc(N)cc2)nc(C)n1	inactive

Test: Caspase-3/7 induction in HepG2 cells by small molecules, qHTS cell viability counter screen (AID 1346981); note: nearly all actives have a fitted effect of over 30% in size; note: potency is the fitted concentration of half-maximal effect
Conditions: CellTiter-Fluor fluorescence, 17 h; series mostly up to 92.4 µM
How it was run: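 Counter screen for cytotoxicity: HepG2 exposed 16 hr to compounds, then CellTiter-Fluor viability signal (fluorescence, 1 hr reagent incubation).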

Compound	Potency
CN1CCN(C2=Nc3cc(F)ccc3Cc3ccccc32)CC1	inactive
NC(=O)Cc1cccc(C(=O)c2ccccc2)c1N	inactive
CCc1cc(Cl)c(OC)c(C(=O)NC[C@@H]2CCCN2CC)c1O	inactive
OCc1ccccc1O	inactive
CC1(O)CSC(C)(O)CS1 (stereo not given)	inactive
CC(=O)OC(C)OC(C)=O	inactive
CCC/C=C/CO	inactive
C/C(=N\O)[C@@H](C)NCC(C)(C)CN[C@H](C)/C(C)=N/O	inactive
COc1cc2c(cc1N)oc1ccccc12	inactive
O=C1CCCCCCCCCCC(=O)OCCO1	inactive
CC(CNC1CCCCC1)OC(=O)c1ccccc1 (stereo not given)	inactive
Cc1onc(-c2ccccc2)c1C(=O)Cl	inactive
C=CCCC=C	inactive
CCOC(=O)NCCC[Si](OCC)(OCC)OCC	inactive
OCc1c2ccccc2cc2ccccc12	inactive
O=C(C(Cl)Cl)N1CCOC12CCCCC2	61.1 µM (active)
Cn1cnc2c(F)c(Nc3ccc(Br)cc3Cl)c(C(=O)NOCCO)cc21	inactive
CCc1nnc(NS(=O)(=O)c2ccc(N)cc2)s1	inactive

Compound	Potency
CN1CCN(c2c(F)cc3c(=O)c(C(=O)O)cn(CCF)c3c2F)CC1	inactive
NCCCN1CCN(CCCN)CC1	inactive
NC(=O)NS(=O)(=O)c1ccc(Cl)cc1	inactive
CCOC(=O)c1cc(=O)c2c(OCC(COc3cccc4oc(C(=O)OCC)cc(=O)c34)OC(=O)[C@@H](N)CCCCN)cccc2o1	inactive
CCN(CCCc1ccccc1)CCCc1ccccc1	inactive
CC(C)=CCC[C@](C)(O)[C@@H]1CC=C(C)CC1	inactive
O=CCCc1ccccc1	inactive
C=C(C)C(=O)OCCOP(=O)(O)O	inactive
C[C@]12C(=O)OC(=O)[C@H]1[C@H]1C=C[C@@H]2C1	inactive
CC(C)NC[C@@H](O)COc1cccc2ccccc12	inactive
O=C(O[C@@H](C(=O)O)[C@@H](OC(=O)c1ccccc1)C(=O)O)c1ccccc1	inactive
CCOC(=O)C1CC(=O)C(=C(O)C2CC2)C(=O)C1 (stereo not given)	inactive
FC(F)(F)C(Cl)(Cl)Cl	inactive
COc1ccc(S(=O)(=O)Nc2nnc(CC(C)C)s2)cc1	inactive
Cc1ccc([N+](=O)[O-])cc1Cl	inactive
CCCCc1ccc2nc(NC(=O)OC)[nH]c2c1	inactive
Cc1cc(NS(=O)(=O)c2ccc(N)cc2)nc(C)n1	inactive
